Experimental data as given in the supplement of paper PMC10849652.
The full data set covers some 8,800 targets. This sample favours those with a hit. About 0.5% of all pairs of compound and target were hits.

Experiments:
Assay in all cases: log2 fold change, soluble protein after heating vs DMSO (PISA); higher = thermal stabilisation; K562 lysate, 10 uM; active = over 0.2 and 3.5 SD of the protein, either way, in both replicates (recomputed)
erlotinib = compound: C#Cc1cccc(Nc2ncnc3cc(OCCOC)c(OCCOC)cc23)c1 [erlotinib]
Method in brief: (§1)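 The values are log-two fold changes in thermal stability compared with solvent controls and come from duplicates. They were obtained by TMTpro 16plex LC-MS/MS, with channel sums equalised, on the supernatant after 21,000xg for 90 min. That supernatant came from crude K562 extract at 1 mg/mL protein treated with 10 μM compound for 30 min, heated for 3 min across 48°C-58°C, pooled and brought to 0.5% NP-40 at 4°C.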

[1] = compound: C/C(=N\NC(=O)C1=CC(=CC=C1)S(=O)(=O)N2CCOCC2)/C3=C(C=CC(=C3)Cl)O
Method in brief: as §1

[2] = compound: C1=CC(=CC=C1C2=NC3=C(N2)C=C(C=C3)C(=O)N)OC4=CC=C(C=C4)Cl
Method in brief: as §1

[3] = compound: C1=CC2=C(C=CC(=C2)/C=C\3/C(=O)NC(=NCC4=CC=CS4)S3)N=C1
Method in brief: as §1

[4] = compound: C1=CC2=NC=CN=C2C=C1/C=C/3\C(=O)NC(=O)S3
Method in brief: as §1

[5] = compound: C1=CC=C(C=C1)C2=NC(=C(N2)C3=CC=NC=C3)C4=CC(=C(C=C4)Cl)O
Method in brief: as §1

[6] = compound: C1=CC=C2C(=C1)C3=NNC4=CC=CC(=C43)C2=O
Method in brief: as §1

[7] = compound: C1CCN(C1)C(=O)NC2=CC=CC(=C2)NC3=NC=C(C(=N3)NCCC4=CN=CN4)Br
Method in brief: as §1

[8] = compound: C1CN(CCC1(CC2=CC=C(C=C2)Cl)N)C3=NC=NC4=C3C=CN4
Method in brief: as §1

IRAK-1-4 Inhibitor I = compound: C1COCCN1CCN2C3=CC=CC=C3N=C2NC(=O)C4=CC(=CC=C4)[N+](=O)[O-] [IRAK-1-4 Inhibitor I]
Method in brief: as §1

ibrutinib = compound: C=CC(=O)N1CCC[C@@H](n2nc(-c3ccc(Oc4ccccc4)cc3)c3c(N)ncnc32)C1 [ibrutinib]
Method in brief: as §1

[9] = compound: CC(=O)c1cnc2ccc(-c3cc(Cl)c(O)c(Cl)c3)nc2c1N[C@H]1CC[C@H](CN(C)C)CC1
Method in brief: as §1

ralimetinib = compound: CC(C)(C)Cn1c(N)nc2ccc(-c3[nH]c(C(C)(C)C)nc3-c3ccc(F)cc3)nc21 [ralimetinib]
Method in brief: as §1

[10] = compound: CC(C)(O)CC(=O)NCCn1ccc2ncnc(Nc3ccc(Oc4cccc(C(F)(F)F)c4)c(Cl)c3)c21
Method in brief: as §1

[11] = compound: CC(C)C1=C2N=C(C=C(N2N=C1)NCC3=CC=CC=C3)NCCCCCCN
Method in brief: as §1

[12] = compound: CC1=C(C(CC(=O)N1)C2=CC=C(C=C2)C(F)(F)F)C(=O)NC3=C(C=C4C(=C3)C=NN4)F
Method in brief: as §1

[13] = compound: CC1=C(C2=C(C=C1)C(=O)C3=CC=CC=C3N2CCCN)C
Method in brief: as §1

[14] = compound: CC1=C(C=C(C=C1)NC(=O)C2=CC(=CC=C2)C(C)(C)C#N)NC3=CC4=C(C=C3)N=CN(C4=O)C
Method in brief: as §1

[15] = compound: CC1=C(C=C(C=C1)NC(=O)C2=CC(=CC=C2)N(C)C)NC(=O)C3=CC=C(C=C3)O
Method in brief: as §1

[16] = compound: CC1=CC=C(C=C1)SC2=C3C=C(SC3=CN=C2)C(=O)N
Method in brief: as §1

Measured: log2 fold change

TNPO3 (UniProt Q9Y5L0)
inactive: erlotinib 0.022 | [1] 0.001 | [2] -0.019 | [3] -0.018 | [4] 0.019 | [5] -0.008 | [6] 0 | [7] 0.018 | [8] 0.017 | IRAK-1-4 Inhibitor I 0.021 | ibrutinib -0.008 | [9] 0.015 | ralimetinib 0.003 | [10] -0.023 | [11] -0.033 | [12] -0.006 | [13] 0 | [14] -0.015 | [15] 0.003 | [16] 0.008

TCP11L1 (UniProt Q9NUJ3)
UniProt Q9NUJ3, sequence (Q9NUJ3 whole entry, looked up): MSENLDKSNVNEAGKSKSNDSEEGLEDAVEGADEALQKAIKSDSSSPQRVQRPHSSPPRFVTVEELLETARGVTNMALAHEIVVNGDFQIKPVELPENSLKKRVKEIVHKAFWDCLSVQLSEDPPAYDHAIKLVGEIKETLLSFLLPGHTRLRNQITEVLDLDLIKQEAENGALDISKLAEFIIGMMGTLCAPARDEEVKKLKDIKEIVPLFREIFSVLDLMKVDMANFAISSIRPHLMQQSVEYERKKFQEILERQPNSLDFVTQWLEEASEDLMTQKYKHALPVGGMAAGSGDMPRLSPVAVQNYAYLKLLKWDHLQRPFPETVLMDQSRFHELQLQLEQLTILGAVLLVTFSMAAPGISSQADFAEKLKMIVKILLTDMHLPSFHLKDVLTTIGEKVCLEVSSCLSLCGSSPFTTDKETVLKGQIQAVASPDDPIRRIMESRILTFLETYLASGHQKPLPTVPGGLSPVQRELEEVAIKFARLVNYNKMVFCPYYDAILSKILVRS
inactive: erlotinib 0.082 | [1] 0.032 | [2] 0.032 | [3] 0.033 | [4] -0.053 | [5] 0.075 | [6] -0.069 | [7] -0.005 | [8] 0.094 | IRAK-1-4 Inhibitor I 0.001 | ibrutinib 0.026 | [9] -0.033 | ralimetinib -0.093 | [10] -0.061 | [11] -0.045 | [12] -0.032 | [13] -0.052 | [14] -0.008 | [15] 0.02 | [16] -0.008

UBE2D1 (UniProt P51668)
UniProt P51668, sequence (P51668 whole entry, looked up): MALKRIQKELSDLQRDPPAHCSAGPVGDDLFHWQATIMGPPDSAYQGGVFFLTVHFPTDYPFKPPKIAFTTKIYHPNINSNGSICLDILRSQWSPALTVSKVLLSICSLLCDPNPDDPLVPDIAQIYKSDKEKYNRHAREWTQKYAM
inactive: erlotinib -0.043 | [1] 0.008 | [2] 0.072 | [3] -0.007 | [4] -0.032 | [5] 0.008 | [6] -0.006 | [7] -0.042 | [8] 0.015 | IRAK-1-4 Inhibitor I -0.038 | ibrutinib -0.033 | [9] 0.017 | ralimetinib -0.009 | [10] 0.073 | [11] 0.01 | [12] -0.03 | [13] -0.007 | [14] -0.002 | [15] 0.043 | [16] -0.007

TMEM14C (UniProt Q9P0S9)
UniProt Q9P0S9, sequence (Q9P0S9 whole entry, looked up): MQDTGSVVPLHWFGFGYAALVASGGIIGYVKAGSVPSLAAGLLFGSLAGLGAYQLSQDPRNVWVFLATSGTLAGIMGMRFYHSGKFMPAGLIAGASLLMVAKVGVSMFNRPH
inactive: erlotinib 0.027 | [1] -0.201 | [2] 0.046 | [3] -0.011 | [4] -0.039 | [5] 0.022 | [6] 0.063 | [7] -0.177 | [8] -0.042 | IRAK-1-4 Inhibitor I 0.064 | ibrutinib 0.04 | [9] 0.085 | ralimetinib 0.129 | [10] -0.077 | [11] -0.135 | [12] -0.047 | [13] -0.146 | [14] 0.048 | [15] 0.007 | [16] 0.152

TRAPPC10 (UniProt P48553)
inactive: erlotinib 0.066 | [1] 0.031 | [2] 0.027 | [3] 0.045 | [4] 0.018 | [5] 0.004 | [6] -0.058 | [7] 0.057 | [8] 0.005 | IRAK-1-4 Inhibitor I 0.013 | ibrutinib -0.006 | [9] -0.004 | ralimetinib 0.025 | [10] -0.03 | [11] 0.027 | [12] 0.002 | [13] -0.029 | [14] 0.019 | [15] 0.02 | [16] -0.004

TPP2 (UniProt P29144)
UniProt P29144, sequence (P29144 whole entry, looked up): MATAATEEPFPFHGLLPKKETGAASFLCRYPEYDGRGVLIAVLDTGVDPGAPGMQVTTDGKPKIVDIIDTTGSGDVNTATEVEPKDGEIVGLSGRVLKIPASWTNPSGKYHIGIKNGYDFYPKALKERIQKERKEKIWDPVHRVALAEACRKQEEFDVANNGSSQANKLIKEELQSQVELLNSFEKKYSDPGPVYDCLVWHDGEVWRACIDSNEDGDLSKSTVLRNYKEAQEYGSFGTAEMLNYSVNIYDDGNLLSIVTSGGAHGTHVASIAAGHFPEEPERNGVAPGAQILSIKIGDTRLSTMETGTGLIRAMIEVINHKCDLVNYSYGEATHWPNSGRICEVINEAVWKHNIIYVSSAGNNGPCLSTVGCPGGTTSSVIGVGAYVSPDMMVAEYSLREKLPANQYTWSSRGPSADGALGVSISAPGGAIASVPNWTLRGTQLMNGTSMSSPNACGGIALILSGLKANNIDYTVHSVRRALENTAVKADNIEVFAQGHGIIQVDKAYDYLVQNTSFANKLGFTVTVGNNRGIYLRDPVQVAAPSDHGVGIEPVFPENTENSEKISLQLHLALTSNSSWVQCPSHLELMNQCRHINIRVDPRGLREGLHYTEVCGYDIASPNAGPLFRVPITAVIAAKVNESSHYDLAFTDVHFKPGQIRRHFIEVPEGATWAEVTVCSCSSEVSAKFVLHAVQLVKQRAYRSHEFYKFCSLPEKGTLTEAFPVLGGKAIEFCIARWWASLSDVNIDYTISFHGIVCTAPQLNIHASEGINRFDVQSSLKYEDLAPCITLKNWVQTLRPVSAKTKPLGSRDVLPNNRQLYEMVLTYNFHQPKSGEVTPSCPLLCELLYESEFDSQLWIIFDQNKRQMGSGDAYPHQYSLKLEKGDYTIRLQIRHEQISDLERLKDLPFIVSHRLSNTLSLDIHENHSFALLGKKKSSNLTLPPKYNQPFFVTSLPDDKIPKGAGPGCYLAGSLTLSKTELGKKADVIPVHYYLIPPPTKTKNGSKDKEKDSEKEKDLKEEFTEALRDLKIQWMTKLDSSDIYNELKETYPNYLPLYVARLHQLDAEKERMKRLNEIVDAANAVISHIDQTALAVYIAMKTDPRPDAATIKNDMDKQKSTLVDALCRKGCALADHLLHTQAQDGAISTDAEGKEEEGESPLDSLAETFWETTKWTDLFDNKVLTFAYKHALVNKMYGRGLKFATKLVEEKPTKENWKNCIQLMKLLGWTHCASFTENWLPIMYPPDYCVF
inactive: erlotinib -0.001 | [1] -0.098 | [2] 0.01 | [3] 0.001 | [4] 0.006 | [5] 0 | [6] -0.02 | [7] -0.003 | [8] -0.005 | IRAK-1-4 Inhibitor I -0.002 | ibrutinib -0.018 | [9] -0.016 | ralimetinib -0.002 | [10] 0.014 | [11] -0.012 | [12] -0.013 | [13] 0.003 | [14] 0.008 | [15] 0.012 | [16] 0.002

TXNRD2 (UniProt Q9NNW7)
UniProt Q9NNW7, sequence (Q9NNW7 whole entry, looked up): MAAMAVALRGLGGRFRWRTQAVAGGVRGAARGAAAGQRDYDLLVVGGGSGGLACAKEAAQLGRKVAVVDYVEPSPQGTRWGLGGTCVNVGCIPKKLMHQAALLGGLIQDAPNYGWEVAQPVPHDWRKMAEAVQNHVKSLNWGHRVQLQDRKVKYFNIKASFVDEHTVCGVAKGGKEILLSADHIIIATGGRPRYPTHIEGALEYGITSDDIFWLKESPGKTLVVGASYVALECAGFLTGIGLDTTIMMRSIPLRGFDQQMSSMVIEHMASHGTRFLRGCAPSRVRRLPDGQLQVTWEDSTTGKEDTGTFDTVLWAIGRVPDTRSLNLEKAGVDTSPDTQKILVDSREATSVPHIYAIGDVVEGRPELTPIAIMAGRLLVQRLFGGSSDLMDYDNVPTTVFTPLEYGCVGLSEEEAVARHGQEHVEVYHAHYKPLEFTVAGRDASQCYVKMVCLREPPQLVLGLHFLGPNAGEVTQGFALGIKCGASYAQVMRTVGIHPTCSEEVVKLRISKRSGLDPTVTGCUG
inactive: erlotinib -0.01 | [1] -0.085 | [2] 0.049 | [3] 0.008 | [4] -0.025 | [5] 0.009 | [6] -0.031 | [7] 0.017 | [8] 0.044 | IRAK-1-4 Inhibitor I -0.007 | ibrutinib 0.014 | [9] -0.002 | ralimetinib 0.025 | [10] -0.107 | [11] 0 | [12] 0.008 | [13] -0.038 | [14] -0.014 | [15] 0.001 | [16] 0.006

TPM3 (UniProt P06753)
inactive: erlotinib -0.022 | [1] 0.027 | [2] -0.026 | [3] -0.042 | [4] -0.012 | [5] 0.014 | [6] 0.068 | [7] 0.035 | [8] -0.021 | IRAK-1-4 Inhibitor I -0.019 | ibrutinib 0.009 | [9] -0.001 | ralimetinib -0.028 | [10] 0.022 | [11] 0.013 | [12] -0.028 | [13] 0.013 | [14] -0.038 | [15] -0.016 | [16] -0.007

TLK1 isoform 2 (UniProt Q9UKI8)
inactive: erlotinib 0 | [1] -0.029 | [2] -0.024 | [3] -0.013 | [4] -0.007 | [5] -0.016 | [6] 0.145 | [7] 0.007 | [8] 0.099 | IRAK-1-4 Inhibitor I 0.023 | ibrutinib 0.017 | [9] 0.094 | ralimetinib 0.053 | [10] 0.01 | [11] 0.012 | [12] -0.002 | [13] 0.038 | [14] -0.013 | [15] -0.037 | [16] 0

TBL2 (UniProt Q9Y4P3)
UniProt Q9Y4P3, sequence (Q9Y4P3 whole entry, looked up): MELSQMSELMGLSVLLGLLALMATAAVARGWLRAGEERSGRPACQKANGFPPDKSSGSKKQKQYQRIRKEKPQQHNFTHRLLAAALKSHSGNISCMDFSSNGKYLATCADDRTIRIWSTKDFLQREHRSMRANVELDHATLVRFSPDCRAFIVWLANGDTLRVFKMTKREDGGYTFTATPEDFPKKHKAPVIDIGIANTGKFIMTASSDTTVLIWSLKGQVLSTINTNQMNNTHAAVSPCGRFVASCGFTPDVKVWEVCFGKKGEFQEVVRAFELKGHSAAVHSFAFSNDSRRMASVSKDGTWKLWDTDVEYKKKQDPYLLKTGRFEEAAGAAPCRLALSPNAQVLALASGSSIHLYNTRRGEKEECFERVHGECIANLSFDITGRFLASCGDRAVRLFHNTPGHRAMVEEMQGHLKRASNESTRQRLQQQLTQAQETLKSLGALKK
inactive: erlotinib -0.019 | [1] 0.061 | [2] -0.027 | [3] 0.061 | [4] -0.023 | [5] 0.038 | [6] -0.06 | [7] -0.027 | [8] 0.001 | IRAK-1-4 Inhibitor I -0.022 | ibrutinib 0.014 | [9] 0.059 | ralimetinib 0.005 | [10] -0.001 | [11] 0 | [12] 0.045 | [13] 0.031 | [14] -0.008 | [15] 0.03 | [16] 0.05

TUBA1B (UniProt P68363)
UniProt P68363, sequence (P68363 whole entry, looked up): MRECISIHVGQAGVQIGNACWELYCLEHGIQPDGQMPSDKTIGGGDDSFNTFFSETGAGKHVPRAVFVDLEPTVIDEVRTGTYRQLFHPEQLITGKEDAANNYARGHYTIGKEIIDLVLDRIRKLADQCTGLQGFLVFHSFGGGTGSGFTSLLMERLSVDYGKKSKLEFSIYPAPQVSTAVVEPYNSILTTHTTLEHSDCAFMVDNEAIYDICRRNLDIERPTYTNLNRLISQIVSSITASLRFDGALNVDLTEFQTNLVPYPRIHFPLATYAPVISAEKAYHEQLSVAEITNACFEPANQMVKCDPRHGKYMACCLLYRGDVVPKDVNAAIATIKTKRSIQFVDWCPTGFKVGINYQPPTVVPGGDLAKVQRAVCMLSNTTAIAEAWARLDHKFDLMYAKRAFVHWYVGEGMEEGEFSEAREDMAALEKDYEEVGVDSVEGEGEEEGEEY
inactive: erlotinib 0.031 | [1] -0.022 | [2] 0.009 | [3] -0.018 | [4] 0.006 | [5] -0.013 | [6] -0.018 | [7] 0.009 | [8] 0.02 | IRAK-1-4 Inhibitor I 0.022 | ibrutinib -0.012 | [9] 0.008 | ralimetinib 0.025 | [10] 0.003 | [11] 0.021 | [12] -0.011 | [13] -0.003 | [14] 0.018 | [15] 0.022 | [16] 0.005

TUBB2A (UniProt Q13885)
inactive: erlotinib 0.008 | [1] 0.04 | [2] 0.004 | [3] -0.021 | [4] -0.028 | [5] -0.008 | [6] -0.03 | [7] 0.014 | [8] 0.026 | IRAK-1-4 Inhibitor I 0.019 | ibrutinib 0.005 | [9] 0.014 | ralimetinib 0.032 | [10] -0.005 | [11] 0.027 | [12] 0.02 | [13] 0.001 | [14] -0.011 | [15] 0.032 | [16] 0.001

TUBB6 (UniProt Q9BUF5)
UniProt Q9BUF5, sequence (Q9BUF5 whole entry, looked up): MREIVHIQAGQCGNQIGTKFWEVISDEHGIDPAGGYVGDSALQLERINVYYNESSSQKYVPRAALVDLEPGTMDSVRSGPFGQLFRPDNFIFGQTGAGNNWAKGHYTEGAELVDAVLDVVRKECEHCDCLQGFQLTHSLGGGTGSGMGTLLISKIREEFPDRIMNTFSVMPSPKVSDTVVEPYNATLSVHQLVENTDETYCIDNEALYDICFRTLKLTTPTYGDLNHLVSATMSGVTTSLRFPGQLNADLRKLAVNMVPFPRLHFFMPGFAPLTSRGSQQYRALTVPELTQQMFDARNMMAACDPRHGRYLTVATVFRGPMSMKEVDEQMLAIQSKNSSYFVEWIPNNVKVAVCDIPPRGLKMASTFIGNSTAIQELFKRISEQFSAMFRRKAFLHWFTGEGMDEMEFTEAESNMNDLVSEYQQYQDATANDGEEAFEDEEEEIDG
inactive: erlotinib 0.039 | [1] 0.051 | [2] -0.002 | [3] 0.017 | [4] 0 | [5] 0.005 | [6] 0.009 | [7] -0.013 | [8] 0.057 | IRAK-1-4 Inhibitor I -0.003 | ibrutinib -0.005 | [9] 0.012 | ralimetinib 0.023 | [10] -0.038 | [11] 0.027 | [12] 0.012 | [13] 0.025 | [14] -0.024 | [15] -0.009 | [16] 0.025

TGOLN2 isoform 7 (UniProt O43493)
inactive: erlotinib -0.108 | [1] 0.007 | [2] 0 | [3] 0.022 | [4] -0.036 | [5] -0.021 | [6] 0.012 | [7] -0.025 | [8] 0.011 | IRAK-1-4 Inhibitor I 0.029 | ibrutinib -0.023 | [9] 0.013 | ralimetinib -0.065 | [10] -0.058 | [11] 0.003 | [12] 0.009 | [13] 0.005 | [14] -0.033 | [15] 0.051 | [16] -0.013

UBE2H (UniProt P62256)
UniProt P62256, sequence (P62256 whole entry, looked up): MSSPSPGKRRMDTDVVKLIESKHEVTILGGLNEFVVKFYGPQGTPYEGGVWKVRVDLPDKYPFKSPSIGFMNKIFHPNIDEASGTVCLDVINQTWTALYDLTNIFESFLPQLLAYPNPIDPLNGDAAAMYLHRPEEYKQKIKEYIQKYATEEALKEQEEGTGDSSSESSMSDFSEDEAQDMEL
inactive: erlotinib -0.002 | [1] -0.002 | [2] 0.009 | [3] 0.008 | [4] 0.014 | [5] 0.029 | [6] 0.019 | [7] 0.013 | [8] -0.036 | IRAK-1-4 Inhibitor I -0.026 | ibrutinib 0.032 | [9] 0.026 | ralimetinib -0.033 | [10] -0.002 | [11] -0.004 | [12] 0.064 | [13] 0.022 | [14] 0.005 | [15] 0.026 | [16] -0.027

TUBGCP3 (UniProt Q96CW5)
UniProt Q96CW5, sequence (Q96CW5 whole entry, looked up): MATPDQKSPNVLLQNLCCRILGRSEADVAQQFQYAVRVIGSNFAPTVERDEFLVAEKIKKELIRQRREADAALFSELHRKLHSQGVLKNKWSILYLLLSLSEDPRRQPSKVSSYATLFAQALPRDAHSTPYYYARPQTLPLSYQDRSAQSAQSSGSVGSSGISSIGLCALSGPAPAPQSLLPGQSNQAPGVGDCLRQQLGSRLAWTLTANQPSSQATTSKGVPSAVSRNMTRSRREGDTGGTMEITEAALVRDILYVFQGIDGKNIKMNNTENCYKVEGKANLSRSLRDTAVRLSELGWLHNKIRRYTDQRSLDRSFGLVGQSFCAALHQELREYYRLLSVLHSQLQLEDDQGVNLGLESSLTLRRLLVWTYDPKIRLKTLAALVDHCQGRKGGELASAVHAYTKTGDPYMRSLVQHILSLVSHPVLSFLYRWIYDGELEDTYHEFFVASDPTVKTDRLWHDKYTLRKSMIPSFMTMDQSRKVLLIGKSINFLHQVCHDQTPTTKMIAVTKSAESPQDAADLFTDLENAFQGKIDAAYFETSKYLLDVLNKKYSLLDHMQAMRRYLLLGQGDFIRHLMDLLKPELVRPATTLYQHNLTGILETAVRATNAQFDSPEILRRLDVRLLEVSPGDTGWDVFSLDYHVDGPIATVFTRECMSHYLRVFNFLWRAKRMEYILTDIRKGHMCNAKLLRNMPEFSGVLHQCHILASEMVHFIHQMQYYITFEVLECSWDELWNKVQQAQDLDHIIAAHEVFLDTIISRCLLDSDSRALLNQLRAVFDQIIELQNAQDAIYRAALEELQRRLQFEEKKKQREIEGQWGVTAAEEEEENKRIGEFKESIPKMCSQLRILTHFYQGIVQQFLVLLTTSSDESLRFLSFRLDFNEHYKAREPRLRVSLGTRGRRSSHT
inactive: erlotinib -0.035 | [1] 0.021 | [2] -0.054 | [3] 0.044 | [4] 0.02 | [5] -0.039 | [6] 0.012 | [7] -0.044 | [8] -0.019 | IRAK-1-4 Inhibitor I -0.054 | ibrutinib -0.007 | [9] 0.018 | ralimetinib 0.03 | [10] 0.045 | [11] -0.039 | [12] 0.003 | [13] -0.037 | [14] 0.004 | [15] 0.106 | [16] 0.028
